{
  "source": "PubChem BioAssay AID1159580",
  "about": "(chemical genetic matrix, 2015)",
  "assay": "chemical genetic growth profiling, strain panel (AID 1159580);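 also: tested at 20 µM; growth read once vehicle control cultures reached saturation at 30 °C; 1 = growth at the plate median or of vehicle wells; lower values mean less growth of the strain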",
  "settings": "S. cerevisiae deletion strains, growth OD",
  "note": "Values joined by “and” are separate entries in the source; they are usually repeats but may differ in a detail not shown here. Equal values may be shown once. About 2,000 (36%) of roughly 5,500 compounds were called active. About 18% were inconclusive and are not listed. Some of the results follow. Unmarked numbers belong to inactive results. Rule as the data show it: active = normalized growth mostly below about 0.91 (no sharp cut-off); inconclusive = no clear call, values can overlap the other calls; inactive = mostly above about 0.92.",
  "data": [
    {"smiles": "C=CCc1ccc(O)c(OC)c1", "values": [
      {"measurement": "normalized growth", "setting": "locus YAL013W, strain DEP1, stronger effect = lower value", "result": 0.971},
      {"measurement": "normalized growth", "setting": "locus YAL021C, strain ccr4, stronger effect = lower value", "result": 1.01},
      {"measurement": "normalized growth", "setting": "locus YAL026C, strain drs2, stronger effect = lower value", "result": 1},
      {"measurement": "normalized growth", "setting": "locus YAL030W, strain snc1, stronger effect = lower value", "result": 0.989},
      {"measurement": "normalized growth", "setting": "locus YBL061C, strain skt5, stronger effect = lower value", "result": 0.986},
      {"measurement": "normalized growth", "setting": "locus YBR009C, strain hhf1, stronger effect = lower value", "result": 1.02},
      {"measurement": "normalized growth", "setting": "locus YBR021W, strain FUR4, stronger effect = lower value", "result": 1.05},
      {"measurement": "normalized growth", "setting": "locus YBR023C, strain chs3, stronger effect = lower value", "result": 1},
      {"measurement": "normalized growth", "setting": "locus YBR171W, strain sec66, stronger effect = lower value", "result": 0.994},
      {"measurement": "normalized growth", "setting": "locus YBR229C, strain ROT2, stronger effect = lower value", "result": 0.94},
      {"measurement": "normalized growth", "setting": "locus YBR231C, strain swc5, stronger effect = lower value", "result": "0.907 (active)"},
      {"measurement": "normalized growth", "setting": "locus YBR279W, strain paf1, stronger effect = lower value", "result": 0.997},
      {"measurement": "normalized growth", "setting": "locus YCL011C, strain gbp2, stronger effect = lower value", "result": 1.01},
      {"measurement": "normalized growth", "setting": "locus YCL016C, strain dcc1, stronger effect = lower value", "result": 1.01},
      {"measurement": "normalized growth", "setting": "locus YCL029C, strain bik1, stronger effect = lower value", "result": 0.949},
      {"measurement": "normalized growth", "setting": "locus YCL061C, strain MRC1, stronger effect = lower value", "result": 1.01},
      {"measurement": "normalized growth", "setting": "locus YCL069W, strain vba3, stronger effect = lower value", "result": 0.993},
      {"measurement": "normalized growth", "setting": "locus YCR088W, strain abp1, stronger effect = lower value", "result": 0.984},
      {"measurement": "normalized growth", "setting": "locus YDL005C, strain med2, stronger effect = lower value", "result": 1.01},
      {"measurement": "normalized growth", "setting": "locus YDL035C, strain GPR1, stronger effect = lower value", "result": 0.992},
      {"measurement": "normalized growth", "setting": "locus YDL040C, strain nat1, stronger effect = lower value", "result": 0.98},
      {"measurement": "normalized growth", "setting": "locus YDL074C, strain BRE1, stronger effect = lower value", "result": 0.967},
      {"measurement": "normalized growth", "setting": "locus YDL101C, strain DUN1, stronger effect = lower value", "result": 0.961},
      {"measurement": "normalized growth", "setting": "locus YDL185W, strain tfp1, stronger effect = lower value", "result": 0.975},
      {"measurement": "normalized growth", "setting": "locus YDL192W, strain arf1, stronger effect = lower value", "result": "0.896 (active)"},
      {"measurement": "normalized growth", "setting": "locus YDR001C, strain nth1, stronger effect = lower value", "result": 0.982},
      {"measurement": "normalized growth", "setting": "locus YDR069C, strain doa4, stronger effect = lower value", "result": 1},
      {"measurement": "normalized growth", "setting": "locus YDR101C, strain arx1, stronger effect = lower value", "result": 0.947},
      {"measurement": "normalized growth", "setting": "locus YDR137W, strain rgp1, stronger effect = lower value", "result": 0.978},
      {"measurement": "normalized growth", "setting": "locus YDR150W, strain NUM1, stronger effect = lower value", "result": 0.938},
      {"measurement": "normalized growth", "setting": "locus YDR159W, strain sac3, stronger effect = lower value", "result": 0.949},
      {"measurement": "normalized growth", "setting": "locus YDR162C, strain NBP2, stronger effect = lower value", "result": 0.967},
      {"measurement": "normalized growth", "setting": "locus YDR195W, strain ref2", "result": 0.925},
      {"measurement": "normalized growth", "setting": "locus YDR297W, strain sur2, stronger effect = lower value", "result": 0.988},
      {"measurement": "normalized growth", "setting": "locus YDR318W, strain mcm21, stronger effect = lower value", "result": 0.925},
      {"measurement": "normalized growth", "setting": "locus YDR334W, strain swr1, stronger effect = lower value", "result": 0.983},
      {"measurement": "normalized growth", "setting": "locus YDR335W, strain msn5, stronger effect = lower value", "result": 0.996},
      {"measurement": "normalized growth", "setting": "locus YDR388W, stronger effect = lower value", "result": 0.944},
      {"measurement": "normalized growth", "setting": "locus YDR392W, strain spt3, stronger effect = lower value", "result": 0.841},
      {"measurement": "normalized growth", "setting": "locus YDR502C, strain sam2, stronger effect = lower value", "result": 0.956},
      {"measurement": "normalized growth", "setting": "locus YEL003W, strain gim4, stronger effect = lower value", "result": 0.994},
      {"measurement": "normalized growth", "setting": "locus YEL037C, strain rad23, stronger effect = lower value", "result": 0.989},
      {"measurement": "normalized growth", "setting": "locus YEL061C, strain CIN8 (second series), stronger effect = lower value", "result": 0.992},
      {"measurement": "normalized growth", "setting": "locus YEL061C, strain CIN8, stronger effect = lower value", "result": "0.923 (active)"},
      {"measurement": "normalized growth", "setting": "locus YER015W, strain faa2, stronger effect = lower value", "result": 0.995},
      {"measurement": "normalized growth", "setting": "locus YER016W, strain bim1, stronger effect = lower value", "result": 0.994},
      {"measurement": "normalized growth", "setting": "locus YER110C, stronger effect = lower value", "result": 0.908},
      {"measurement": "normalized growth", "setting": "locus YER111C, strain swi4, stronger effect = lower value", "result": 0.996},
      {"measurement": "normalized growth", "setting": "locus YER155C, strain BEM2 (second series), stronger effect = lower value", "result": "0.789 (active)"},
      {"measurement": "normalized growth", "setting": "locus YER155C, strain BEM2, stronger effect = lower value", "result": 0.93},
      {"measurement": "normalized growth", "setting": "locus YER167W, strain BCK2, stronger effect = lower value", "result": 0.911},
      {"measurement": "normalized growth", "setting": "locus YFR010W, strain ubp6, stronger effect = lower value", "result": 0.999},
      {"measurement": "normalized growth", "setting": "locus YGL078C, strain dbp3, stronger effect = lower value", "result": 0.984},
      {"measurement": "normalized growth", "setting": "locus YGL086W, strain mad1, stronger effect = lower value", "result": 0.942},
      {"measurement": "normalized growth", "setting": "locus YGL167C, strain pmr1, stronger effect = lower value", "result": 0.984},
      {"measurement": "normalized growth", "setting": "locus YGL173C, strain kem1, stronger effect = lower value", "result": 1},
      {"measurement": "normalized growth", "setting": "locus YGL227W, strain vid30, stronger effect = lower value", "result": 0.994},
      {"measurement": "normalized growth", "setting": "locus YGL240W, strain doc1, stronger effect = lower value", "result": 0.955},
      {"measurement": "normalized growth", "setting": "locus YGL248W, strain PDE1, stronger effect = lower value", "result": 0.937},
      {"measurement": "normalized growth", "setting": "locus YGL253W, strain hxk2, stronger effect = lower value", "result": 0.994},
      {"measurement": "normalized growth", "setting": "locus YGR078C, strain PAC10, stronger effect = lower value", "result": 0.929},
      {"measurement": "normalized growth", "setting": "locus YGR135W, strain pre9, stronger effect = lower value", "result": 0.926},
      {"measurement": "normalized growth", "setting": "locus YGR252W, strain gcn5, stronger effect = lower value", "result": 1.19},
      {"measurement": "normalized growth", "setting": "locus YHR013C, strain ard1, stronger effect = lower value", "result": 0.997},
      {"measurement": "normalized growth", "setting": "locus YHR027C, strain rpn1, stronger effect = lower value", "result": 1},
      {"measurement": "normalized growth", "setting": "locus YHR030C, strain SLT2, stronger effect = lower value", "result": "0.942 and 0.988"},
      {"measurement": "normalized growth", "setting": "locus YHR079C, strain IRE1 (second series), stronger effect = lower value", "result": 0.927},
      {"measurement": "normalized growth", "setting": "locus YHR079C, strain IRE1, stronger effect = lower value", "result": 0.975},
      {"measurement": "normalized growth", "setting": "locus YHR094C, strain hxt1, stronger effect = lower value", "result": 0.939},
      {"measurement": "normalized growth", "setting": "locus YHR129C, strain ARP1, stronger effect = lower value", "result": 0.931},
      {"measurement": "normalized growth", "setting": "locus YHR142W, strain chs7, stronger effect = lower value", "result": 1.01},
      {"measurement": "normalized growth", "setting": "locus YHR200W, strain rpn10, stronger effect = lower value", "result": 0.937},
      {"measurement": "normalized growth", "setting": "locus YIL066C, strain RNR3, stronger effect = lower value", "result": 0.921},
      {"measurement": "normalized growth", "setting": "locus YIL073C, strain SPO22, stronger effect = lower value", "result": 0.947},
      {"measurement": "normalized growth", "setting": "locus YIL125W, strain kgd1, stronger effect = lower value", "result": 0.942},
      {"measurement": "normalized growth", "setting": "locus YIR030C, strain dcg1, stronger effect = lower value", "result": 0.929},
      {"measurement": "normalized growth", "setting": "locus YJL092W, strain hpr5, stronger effect = lower value", "result": 0.987},
      {"measurement": "normalized growth", "setting": "locus YJL095W, strain BCK1 (second series), stronger effect = lower value", "result": 0.992},
      {"measurement": "normalized growth", "setting": "locus YJL095W, strain BCK1, stronger effect = lower value", "result": "0.937 and 0.962"},
      {"measurement": "normalized growth", "setting": "locus YJL115W, strain asf1, stronger effect = lower value", "result": 0.982},
      {"measurement": "normalized growth", "setting": "locus YJL129C, strain trk1, stronger effect = lower value", "result": 0.979},
      {"measurement": "normalized growth", "setting": "locus YJL134W, strain LCB3, stronger effect = lower value", "result": 0.937},
      {"measurement": "normalized growth", "setting": "locus YJL154C, strain vps35, stronger effect = lower value", "result": 0.996},
      {"measurement": "normalized growth", "setting": "locus YJL164C, strain tpk1, stronger effect = lower value", "result": 1.02},
      {"measurement": "normalized growth", "setting": "locus YJL166W, strain qcr8, stronger effect = lower value", "result": 1.03},
      {"measurement": "normalized growth", "setting": "locus YJL168C, strain set2, stronger effect = lower value", "result": "0.929 (active)"},
      {"measurement": "normalized growth", "setting": "locus YJL187C, strain SWE1 (second series), stronger effect = lower value", "result": 0.978}
    ]}
  ]
}
